KCNH2 WT inh: qHTS for Inhibitors of KCHN2 3.1: Wildtype qHTS; U2OS, BacMam KCNH2, thallium flux FluxOr; hits give low values; 340,000 tested, 0.37% active; AID 720551, 2013; activity change, % at 1.84 µM; Voltage-gated inwardly rectifying potassium channel KCNH2 (Homo sapiens), Q12809;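 active means maximum activity change below -70%; inconclusive means maximum activity change between -70% and -50%; inactive means maximum activity change above -50%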; further: on the % scale 0 is the no-effect control and ±100 the full control effect
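U2OS cells were transduced with wild-type KCNH2 virus (2.03 x 10^8 / mL) for 4 h at room temperature, then cultured overnight at 37 C. Thallium flux was read with FluxOr dye. Rate constants were normalized to DMSO controls.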
KCNH2 3.1 inh: qHTS for Inhibitors of KCHN2 3.1: Mutant qHTS; Potassium voltage-gated channel subfamily H member 2, brain isoform KCNH2 3.1 (human); U2OS KCNH2 3.1, thallium flux FluxOr; hits give low values; activity change, % (tested at about 1.8 µM); 340,000 tested, 0.95% active; AID 720553, 2013;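 active means maximum activity change below -70%; inconclusive means maximum activity change from -70% to -50%; inactive means maximum activity change above -50%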;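 further: thallium influx rate constant from kinetic fluorescence after stimulation buffer; on the % scale 0 is the no-effect control and ±100 the full control effect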
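Measured as rate of thallium-driven FluxOr signal in transduced U2OS cells carrying the 3.1 channel, read kinetically for 2 min upon stimulation; values are rate constants scaled to DMSO control wells.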
TRPV1 PAM: HTS Assay for Compounds that Act as Potentiators of the Vanilloid Receptor 1; AID 540277, 2011; 320,000 tested, 0.02% active; potentiation, % at 8.33 µM; TRPV1-expressing cells, Fluo-8 calcium influx, capsaicin EC20 potentiation; in the data active means potentiation above about 80%; inconclusive means between about 30% and that limit; further: 0% is about no effect
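Cells expressing TRPV1 were dye-loaded with Fluo-8 and read kinetically: 10 s baseline, 3 min after compound (agonist portion), then 2 min after EC20 capsaicin (allosteric enhancer portion). Calcium-bound dye fluorescence at 480/520 nm.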
MBNL1 CUG block: qHTS Assay for Inhibitors of MBNL1-poly(CUG) RNA binding; TR-FRET MBNL1-His/biotin-(CUG)12 binding, 665/545 ratio; 280,000 tested, 0.036% active; Potency, µM (top dose mostly 57.5 µM), for inactives: top-dose activity change, negative = inhibition, most hits filed as inhibitors; AID 2675, 2010; active means well fitted inhibition curve with a large enough effect in the signal ratio, with a control signal flat, not every such curve was filed as active; inconclusive means small, poorly fitted or top-dose-only effect, or effect the other way, or a change in a side signal; inactive means no such curve, though single readings can be large or run the other way; the % refers to the signal ratio; further: potency means the concentration at half of the fitted maximal effect; on the % scale 0 is the no-effect control and ±100 the full control effect
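Compound titration spanned 92 nM–58 uM against the MBNL1-His/biotin-(CUG)12 complex. After 60 min at room temperature with 5 nM streptavidin-XL665 and 0.055 ng/ul terbium anti-His, ratiometric 665/545 nm emission (Ex 340 nm) normalized to controls.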
TRPV1 agonist: HTS Assay for Compounds that Act as Agonists of the Vanilloid Receptor 1; Transient receptor potential cation channel subfamily V member 1 (Homo sapiens), Q8NER1; TRPV1-expressing cells, Fluo-8 calcium influx, agonist mode; activation, % at 8.33 µM; 320,000 tested, 0.19% active; AID 540275, 2011; in the data active means activation above about 80%; inconclusive means between about 30% and that limit; further: 0% is about no effect
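Fluo-8 calcium influx in TRPV1-expressing cells, kinetic read (ex 480/em 520 nm). Compound added and read 3 min for agonist activity, followed by capsaicin at EC20 final and 2 min further read for enhancement.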
* = called active by the depositor; u = inconclusive; x = not tested or not shown; [ ] = remark or other dose. Hits are enriched below; roughly 1.3% of the tested compounds scored in any of these assays.

SMILES | KCNH2 WT inh | KCNH2 3.1 inh | TRPV1 PAM | MBNL1 CUG block | TRPV1 agonist
O=C(O)c1ccccc1Nc1ccc([N+](=O)[O-])c2nonc12 | -3.1 | 4.3 | 5.7 | u | -2.5
CC(=NNc1ccccc1)C(C)=NNc1ccccc1 | 43.0 | -71.0* | x | x | x
Cc1ccc(N2CC(C(=O)Nc3ccc(S(=O)(=O)N4CCOCC4)cc3)CC2=O)cc1Cl (configuration not stated) | 3.9 | 23.0 | u | x | -1.6
O=C(NCC(F)(F)F)c1ccc(S(=O)(=O)N2CCN(C(=O)C3CCCO3)CC2)cc1 (configuration not stated) | -6.0 | 8.9 | -10.0 | x | 0.7
CCCCOc1ccc(C(=O)N/C(=C\c2cccc([N+](=O)[O-])c2)C(=O)OCc2ccco2)cc1 | -28.4 | -75.5* | -2.2 | x | 0.8
Fc1c(F)c(-n2nnc3ccccc32)c(F)c(F)c1Cl | -0.8 | 0.9 | -19.8 | -1.3% | u
Nc1nc2ccccc2n1/N=C/c1ccc(-c2ccccc2)o1 | 1.3 | -87.0* | -1.6 | 17.6% | 25.7
COc1ccc(-c2coc3cc(O[C@@H]4O[C@H](CO)[C@@H](O)[C@H](O)[C@H]4O)ccc3c2=O)cc1 | 2.2 | -151.3* | x | x | x
CCCCCC(=O)N1CC2(CC(c3cccc(NC(=O)COc4ccc(Cl)cc4)c3)=NO2)C[C@@H]1C(N)=O (some centres not stated) | -90.9* | -74.4* | 22.3 | 11.2% | 0.0
CCOc1cc(N2CCOCC2)c(OCC)cc1NC(=O)C(NC(=O)c1ccco1)C(C)C (configuration not stated) | -4.6 | -7.8 | -7.9 | -4.0% | -1.3
CCCCN1C(=O)C(CC(=O)NCc2cccc3ccccc23)CC(C(=O)N(C)C)=C1C (configuration not stated) | 6.5 | -91.2* | x | x | x
COc1ccc(NC(=O)c2ccc(C)cc2)c(OC)c1 | -170.2* | -154.0* | -12.6 | x | 8.6
O=C(NCCc1csc(-c2ccccc2)n1)c1ccc(Br)o1 | -0.1 | 5.0 | 6.9 | 1.1% | 13.5
C=CCn1c(=O)/c(=C/c2ccc(Cl)cc2)s/c1=C(\C#N)c1nnc2n1CCCCC2 | 0.1 | -87.1* | x | x | x
CC(=O)c1cccc(NC(=S)NCCc2ccc(Cl)cc2)c1 | -2.2 | -5.3 | 5.0 | -0.3% | 85.2*
CCN1CCN(c2ccc(S(=O)(=O)N3CCCCC3)cc2NC(=O)/C=C/c2ccc(F)cc2)CC1 | 11.8 | -12.7 | 3.7 | x | -3.5
CCN(C(=O)c1cn(C)c(=O)c2cc(OC)c(OC)cc12)c1cc(OC)ccc1OC | -5.5 | 4.6 | u | -1.4% | 2.6
CCCCCCCC(=O)N/N=C/c1cccnc1 | -6.9 | -7.0 | -21.2 | 2.4% | u
O=C(NCc1ccncc1)C1CCN(S(=O)(=O)c2cc(Cl)ccc2Cl)CC1 | 0.2 | -10.2 | -8.6 | -4.0% | u
Cc1ccc(N(CC(O)CN2CCCCC2)S(=O)(=O)c2ccc(C)cc2)cc1 (configuration not stated) | -7.3 | -99.1* | -22.5 | -2.6% | 0.2
CN1CCN(/N=C/c2ccc(N(c3ccccc3)c3ccccc3)cc2)CC1 | 19.6 | -72.4* | -10.6 | -4.1% | 1.3
CCOC(=O)/C(C#N)=C1\CCCN1CC(N)=S | -4.3 | -20.2 | 0.6 | 5.6%[11.5 µM] | -2.3
O=C(C1CCN(CCCc2ccccc2)CC1)N(CCc1ccccc1)Cc1ccccc1 | -88.6* | -110.4* | 0.4 | -5.9%[11.5 µM] | 0.7
CCCCN1C(=O)c2ccc(C(=O)Nc3ccc(C)c(S(=O)(=O)N(C)C)c3)cc2C1=O | 6.5 | -73.6* | -12.3 | u | 5.0
Cc1ccc(NC(=O)CSc2nnc(NC3CC3)s2)cc1S(=O)(=O)N1CCOCC1 | 5.7 | 13.3 | x | x | x
SMILES | KCNH2 WT inh | KCNH2 3.1 inh | TRPV1 PAM | MBNL1 CUG block | TRPV1 agonist
O=C(N/N=C/c1cc(Cl)ccc1O)C(=O)Nc1ccccc1OC(F)(F)C(F)F | -21.5 | -35.7 | -0.5 | u | u
Cc1ccccc1CS(=O)(=O)Cc1ccc(C(=O)NCCc2ccccc2)o1 | 5.9 | -71.1* | -13.2 | -4.4% | 23.5
CCOC(=O)c1ccc2[nH]c3c(c2c1)CCCCC3=O | 26.9 | -167.1* | -8.0 | 56.1% | 7.5
Cc1cc(Sc2nnc(/N=C/N(C)C)s2)c2ccccc2n1 | 39.1 | -30.7 | x | x | x
O=C(N/N=C/c1ccccc1)C(=O)N/N=C/c1ccccc1 | 1.6 | -4.3 | 3.0 | -0.9% | -1.0
CCOC(=O)[C@H]1[C@H]2COc3ccc(C)cc3[C@@H]2N2C(=O)c3ccc(C)cc3NC(=O)[C@@]12C | x | x | -27.6 | x | u
O=[N+]([O-])c1ccc(N2CCN(C(=S)NC3CCCCC3)CC2)cc1 | -23.5 | -72.0* | 0.6 | u | 0.8
Cc1csc(NC(=O)CCC(=O)N(CC(=O)NC2CCCC2)Cc2ccccc2)n1 | 7.7 | 12.2 | -1.6 | -8.8% | 4.6
Cc1ccc(C(=O)Nc2nc(C)c(C(=O)N(C)C)s2)o1 | -12.1 | -13.7 | 11.5 | 3.0% | -0.9
CC(=O)c1ccc(OCCCC(=O)Nc2ccc(S(=O)(=O)N3CCOCC3)cc2)cc1 | -0.7 | -3.4 | 1.8 | x | 9.5
Cc1cnccc1CNC(=O)C1CCC(=O)N(Cc2ccc(Cl)cc2)C1 (configuration not stated) | -1.6 | -2.5 | -8.7 | 4.1% | -0.8
C=CCN(c1ccc(C(=O)Nc2ccc3c(c2)OCO3)cc1)S(C)(=O)=O | 2.7 | -14.3 | -16.7 | -12.9% | 28.1
NS(=O)(=O)c1ccc(-n2nncc2-c2ccco2)cc1 | -2.1 | -5.6 | 25.3 | -2.3% | -2.9
COc1ccc2sc(SCCCS(=O)(=O)O)[n+](CCCS(=O)(=O)[O-])c2c1 | -156.2* | -203.4* | -16.1 | u | -0.5
O=C(CN1CCC(Cc2ccccc2)CC1)N1CCc2ccccc2C1 | -34.7 | -89.7* | 3.7 | -4.2% | -4.1
O=c1c2c3c(sc2ncn1/N=C/c1ccncc1)CCCC3 | -25.4 | -1.2 | -8.2 | 3.7% | 11.8
O=C(NCCc1nc2ccccc2[nH]1)/C(=C/c1ccc2c(c1)OCO2)NC(=O)c1ccccc1 | -22.4 | -25.4 | -0.4 | 10.5% | -0.4
O=C(NCCCc1ccccc1)c1ccc(F)cc1 | -5.7 | -2.4 | -27.9 | 2.6% | 87.6*

Screening data deposited in PubChem by National Center for Advancing Translational Sciences (NCATS).
